{"source": "PubChem BioAssay (Tox21)", "note": "Inconclusive results are not listed. Unmarked numbers belong to inactive results. Calls come from the whole dose curve."}
{"target": "Vitamin D3 receptor (Homo sapiens) (UniProt P11473)", "sequence (P11473 whole entry, looked up)": "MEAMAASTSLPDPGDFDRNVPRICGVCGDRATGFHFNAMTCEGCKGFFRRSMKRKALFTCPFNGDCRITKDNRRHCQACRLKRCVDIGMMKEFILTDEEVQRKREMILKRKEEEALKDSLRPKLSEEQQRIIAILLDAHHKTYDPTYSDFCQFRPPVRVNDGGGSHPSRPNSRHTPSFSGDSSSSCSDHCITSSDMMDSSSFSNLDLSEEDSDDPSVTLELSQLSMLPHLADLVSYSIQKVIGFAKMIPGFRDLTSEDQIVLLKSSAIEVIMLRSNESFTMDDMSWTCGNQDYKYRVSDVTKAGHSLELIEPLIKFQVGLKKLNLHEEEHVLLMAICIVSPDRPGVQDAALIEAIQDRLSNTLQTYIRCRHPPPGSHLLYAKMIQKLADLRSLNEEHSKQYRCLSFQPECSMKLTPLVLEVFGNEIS", "experiment": "qHTS assay to identify small molecule agonists of the vitamin D receptor (VDR) signaling pathway (AID 743222); note: % is set by controls: 0 for no effect and ±100 for the full control effect", "conditions": "HEK293T VDR-UAS-bla, beta-lactamase FRET ratio, 16 h; series mostly up to 63.5 µM; activation: at the top concentration", "text": "National Center for Advancing Translational Sciences [NCATS]\nNIH Chemical Genomics Center [NCGC]\nU.S. Environmental Protection Agency [EPA]\nNational Institutes of Environmental Health Sciences [NIEHS]\nNational Toxicology Program [NTP]\nU.S. Food and Drug Administration [FDA]\nThe vitamin D receptor (VDR), a member of nuclear hormone receptor superfamily, plays a critical role in calcium homeostasis and bone metabolism. It is also involved in cell differentiation and growth, and thrombogenicity.\nTox21 Assay Protocol Summary:\nVDR-bla cells were dispensed at 2,000 cells/6 uL/well into black wall/clear-bottom 1536-well plates using a Multidrop Combi (Thermo Fisher Scientific, Waltham, MA) dispenser. After the assay plates were incubated at a 37C and 5% CO2 for 4 h, 23 nL of compounds dissolved in DMSO, positive controls or DMSO only was transferred to the assay plate by a Pintool station (Kalypsys, San Diego, CA). The plates were incubated at 37C and 5% CO2 for 16 h. After 1 uL of LiveBLAzerTM B/G FRET substrate was added using a Bioraptr Flying Reagent Dispenser (FRD) workstation (Beckman Coulter, Indianapolis, IN, USA), the plates were incubated at room temperature for 2 h, and fluorescence intensity was measured by an Envision plate reader (PerkinElmer, Shelton, CT)."}
{"molecule": "C=CC(C)(O)CCCC(C)CCCC(C)CCCC(C)C", "note": "(stereo not given)", "activation": "8.8%"}
{"molecule": "COC(=O)c1cc(S(N)(=O)=O)ccc1OC", "activation": "2.25%"}
{"molecule": "COC(OC)(C(=O)c1ccccc1)c1ccccc1", "activation": "-0.176%"}
{"molecule": "CSc1ccc(Oc2ccc(S(N)(=O)=O)cc2CN(C)C)cc1C", "activation": "-18.9%"}
{"molecule": "CC1(C)C(=O)N(Br)C(=O)N1Cl", "activation": "-1.28%"}
{"molecule": "CN1CCCN=C1/C=C/c1cccs1", "activation": "8.98%"}
{"molecule": "CCOC(=O)CC(=O)C(=O)OCC", "activation": "5.76%"}
{"molecule": "CC(=O)OCC(=O)[C@H]1CC[C@H]2[C@@H]3CCC4=CC(=O)CC[C@]4(C)[C@H]3CC[C@]12C", "activation": "-6.86%"}
{"molecule": "CC1CC(=O)NN=C1c1ccc(NCC(C)(C)NCC(O)COc2cc(Cl)ccc2C#N)cc1", "note": "(stereo not given)", "activation": "-0.259%"}
{"molecule": "Cc1ccc(Nc2nccc(N(C)c3ccc4c(C)n(C)nc4c3)n2)cc1S(N)(=O)=O", "activation": "6.66%"}
{"molecule": "Cc1cc2nc3ccc(=[N+](C)C)cc-3sc2cc1N", "activation": "0.152%"}
{"molecule": "CCOCCn1c(C2CCN(CCc3ccc(C(C)(C)C(=O)O)cc3)CC2)nc2ccccc21", "activation": "10.3%"}
{"molecule": "C/C=C(\\C)C(=O)OCCC(C)CCC=C(C)C", "note": "(stereo not given)", "activation": "-1.84%"}
{"molecule": "CCN(CC)CCNC(=O)c1ccc(NC(C)=O)cc1", "activation": "4.41%"}
{"molecule": "CCCOC(=O)c1ccc(N)cc1", "activation": "-3.52%"}
{"molecule": "C=CC(=C)CCCC(C)(C)OC(C)=O", "activation": "-8.91%"}
{"molecule": "COC(=O)CC(=O)C(C)(C)C", "activation": "7.07%"}
{"molecule": "C=CC(C)(C)CC(=O)OC", "activation": "2.93% [at 81.1 µM]"}
{"molecule": "Cc1ccccc1N1C(=O)c2cc(S(N)(=O)=O)c(Cl)cc2NC1C", "note": "(stereo not given)", "activation": "-2.88%"}
{"molecule": "OCCSc1ccccc1", "activation": "-0.867%"}
{"molecule": "OC(CCCN1CCCCC1)(c1ccccc1)c1ccccc1", "activation": "1.95%"}
{"molecule": "CCCCC(=O)O[C@]1(C(=O)CO)[C@@H](C)C[C@H]2[C@@H]3CCC4=CC(=O)C=C[C@]4(C)[C@@]3(F)[C@@H](O)C[C@@]21C", "activation": "-18.7%"}
{"molecule": "C=CC(=O)NCOCC(C)C", "activation": "-1.56%"}
{"molecule": "Nc1nccs1", "activation": "-0.603%"}
{"molecule": "CC1=NN(c2ccc(C(=O)O)cc2)C(=O)C1", "activation": "10.3%"}
{"molecule": "O=C(O)c1c(O)c(-c2ccccc2)nc2ccccc12", "activation": "2.26%"}
{"molecule": "CC(C)CCCC(=O)O", "activation": "-4.19%"}
{"molecule": "Cc1ccc(/C=N/n2c(-c3ccccc3)csc2=S)cc1", "activation": "-10.4%"}
{"molecule": "CCCCCCCCCCCC[N+](C)(C)CCCS(=O)(=O)[O-]", "activation": "-17.4% [at 81.1 µM]"}
{"molecule": "C=C(C)C(=O)OCCOC(=O)CC(C)=O", "activation": "-0.795%"}
{"molecule": "CCCCCCCC/C=C\\CCCCCCCC(=O)OC", "activation": "0.867%"}
{"molecule": "ON(Cc1ccccc1)Cc1ccccc1", "activation": "0.578%"}
{"molecule": "COc1ccccc1N=Nc1c(S(=O)(=O)O)cc2cc(S(=O)(=O)O)cc(NC(C)=O)c2c1O", "activation": "4.58%"}
{"molecule": "CCOc1cc(N)c(Cl)cc1C(=O)NCC1CN(Cc2ccc(F)cc2)CCO1", "note": "(stereo not given)", "activation": "0.0783%"}
{"molecule": "CC(C)(C)C(=O)O", "activation": "5.87% [at 81.1 µM]"}
{"molecule": "C(=C\\c1ccccc1)/CN1CCN(C(c2ccccc2)c2ccccc2)CC1", "activation": "-8.27%"}
{"molecule": "CC(=O)Oc1ccc2c(c1)CC[C@@H]1[C@@H]2CC[C@]2(C)[C@@H](O)CC[C@@H]12", "activation": "-3.17%"}
{"molecule": "C[Si](NC1CCCCC1)(NC1CCCCC1)NC1CCCCC1", "activation": "3.88%"}
{"molecule": "Nc1nc(Cl)nc2c1ncn2[C@@H]1O[C@H](CO)[C@@H](O)[C@@H]1F", "activation": "-7.58%"}
{"molecule": "CC(Cl)C(Cl)Cl", "note": "(stereo not given)", "activation": "-1.23%"}
